{"source": "PubChem BioAssay (NCATS)", "note": "Inconclusive results are not listed. A number with no mark means an inactive call. Calls of active or inactive are those of the source. The call rests on the fitted dose curve; in most records, active means well fitted inhibition curve with a large enough effect; inconclusive means small, poorly fitted or top-dose-only effect; inactive means flat fitted curve, though single readings scatter. Potency means the concentration at half of the fitted maximal effect.", "data": [{"tested_on": "P94_40", "test": "qHTS profiling for inhibitors of Plasmodium falciparum proliferation (AID 504749); further: nearly all actives have a fitted effect of over 60% in size;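 on activity, negative = inhibition: 0% = DMSO vehicle and full inhibition = artemisinin control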", "conditions": "P. falciparum in erythrocytes, SYBR Green DNA, 72 h; series mostly up to 28.7 µM; activity, negative = inhibition: at the top concentration", "summary_of_the_method": "(§1)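 Parasite proliferation within erythrocytes, 72 h exposure. Endpoint: SYBR Green I fluorescence after overnight lysis at room temperature. Controls: 0.29 uM artemisinin, DMSO.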", "values": [{"smiles": "CC(=O)Nc1ncc([N+](=O)[O-])s1", "activity, negative = inhibition": "0.793%"}, {"smiles": "C#C[C@]1(O)CC[C@H]2[C@@H]3CCc4cc(OC)ccc4[C@H]3CC[C@@]21C", "activity, negative = inhibition": "11.6%"}, {"smiles": "CC(=O)Nc1ccc(CC(=O)O)cc1", "activity, negative = inhibition": "14.8%"}, {"smiles": "COc1ccc(-c2cc(C(F)F)nn2-c2ccc(S(N)(=O)=O)cc2)cc1F", "activity, negative = inhibition": "10.3%"}, {"smiles": "Nc1ccc(S(=O)(=O)Nc2cnc3ccccc3n2)cc1", "activity, negative = inhibition": "9.54%"}, {"smiles": "CCCCCCCCCCCCCCCCO", "activity, negative = inhibition": "13.7%"}, {"smiles": "Cc1cccc(C)c1NC(=O)CN1CCCC1", "activity, negative = inhibition": "0.313%"}, {"smiles": "C[N+]1(CC2COC(c3ccccc3)(C3CCCCC3)O2)CCCCC1", "note": "(stereo unspecified)", "Potency": "4.47 µM (active)"}, {"smiles": "CCCCNc1ccc(C(=O)OCCOCCOCCOCCOCCOCCOCCOCCOCCOC)cc1", "activity, negative = inhibition": "22.2% [at 12.8 µM]"}, {"smiles": "NC(=S)N/N=C/c1cccnc1", "activity, negative = inhibition": "3.02%"}, {"smiles": "O=C(O)P(=O)(O)O", "activity, negative = inhibition": "0.38%"}, {"smiles": "c1ccc(CC2=NCCN2)cc1", "activity, negative = inhibition": "14% [at 12.8 µM]"}, {"smiles": "COc1ccc2c(c1)c1c3n2CCN(C)C3=NCC1", "activity, negative = inhibition": "2.54%"}, {"smiles": "O=C(O)C1(C(=O)O)CCC1.[NH2-].[NH2-].[Pt+2]", "activity, negative = inhibition": "0.349%"}, {"smiles": "COc1cc(C(=S)N2CCOCC2)ccc1O", "activity, negative = inhibition": "4.24%"}, {"smiles": "O=C(O)C(Cc1cc(I)c(O)c(I)c1)c1ccccc1", "note": "(stereo unspecified)", "activity, negative = inhibition": "13.8%"}, {"smiles": "COP(=O)(OC)OC(c1ccc(Cl)cc1)P(=O)(OC)OC", "note": "(stereo unspecified)", "activity, negative = inhibition": "2.88%"}, {"smiles": "CCCCNC(=O)NS(=O)(=O)c1ccc(N)cc1", "activity, negative = inhibition": "15.1%"}, {"smiles": "CC(=O)Nc1ccc(OCC(O)CNC(C)C)cc1", "note": "(stereo unspecified)", "activity, negative = inhibition": "0.872%"}, {"smiles": "CCCCCCCCOc1ccc(C(=O)c2ccccc2)c(O)c1", "activity, negative = inhibition": "0.914%"}, {"smiles": "CCOc1ccccc1OCCN[C@H](C)Cc1ccc(OC)c(S(N)(=O)=O)c1", "activity, negative = inhibition": "3.35%"}, {"smiles": "NS(=O)(=O)c1cc(C(=O)O)cc(N2CCCC2)c1Oc1ccccc1", "activity, negative = inhibition": "1.62% [at 12.8 µM]"}, {"smiles": "CCCCc1cc2ccccc2c(OCCN(C)C)n1", "activity, negative = inhibition": "-5.61% [at 12.8 µM]"}, {"smiles": "CNCCc1ccccn1", "activity, negative = inhibition": "12.5% [at 12.8 µM]"}, {"smiles": "CC(=O)NC(=O)c1ccccc1O", "activity, negative = inhibition": "1.68%"}, {"smiles": "CCNC(=O)NCc1cccc(Cl)c1", "activity, negative = inhibition": "3.41%"}, {"smiles": "CCc1oc2ccccc2c1C(=O)c1cc(Br)c(O)c(Br)c1", "activity, negative = inhibition": "8.7%"}, {"smiles": "CC(C)Cn1cnc2c1c(=O)n(C)c(=O)n2C", "activity, negative = inhibition": "2.97%"}, {"smiles": "CCCCCCCCCCCCCC[N+](C)(C)Cc1ccccc1", "Potency": "6.31 µM (active)"}, {"smiles": "CCN(CC)CCNC(=O)c1cc(Br)c(N)cc1OC", "activity, negative = inhibition": "1.48%"}, {"smiles": "CCNC(=O)/C=C/c1cccc(Br)c1", "activity, negative = inhibition": "-14.9%"}, {"smiles": "NC(=O)c1ccccc1O", "activity, negative = inhibition": "2.71%"}, {"smiles": "Nc1ccc(S(=O)(=O)NCc2ccccc2)cc1", "activity, negative = inhibition": "4.48%"}, {"smiles": "Cc1cc(NS(=O)(=O)c2ccc(N)cc2)nc(C)n1", "activity, negative = inhibition": "8.45%"}, {"smiles": "C#C[C@]1(O)CC[C@H]2[C@@H]3CCC4=Cc5oncc5C[C@]4(C)[C@H]3CC[C@@]21C", "activity, negative = inhibition": "-2.35%"}, {"smiles": "CC(=O)Oc1ccc(C)cc1", "activity, negative = inhibition": "9.07%"}, {"smiles": "NC(=O)n1c(O)c(C(=O)c2cccs2)c2cc(Cl)ccc21", "activity, negative = inhibition": "0.389%"}, {"smiles": "CCN1/C(=C/C=C/c2sc3ccccc3[n+]2CC)Sc2ccccc21", "Potency": "0.112 µM (active)"}]}, {"tested_on": "PAD", "test": "qHTS profiling for inhibitors of Plasmodium falciparum proliferation (AID 504749)", "conditions": "P. falciparum in erythrocytes, SYBR Green DNA, 72 h; series mostly up to 28.7 µM; activity, negative = inhibition: at the top concentration", "summary_of_the_method": "as §1", "values": [{"smiles": "CC(=O)Nc1ncc([N+](=O)[O-])s1", "activity, negative = inhibition": "5.77%"}, {"smiles": "C#C[C@]1(O)CC[C@H]2[C@@H]3CCc4cc(OC)ccc4[C@H]3CC[C@@]21C", "activity, negative = inhibition": "4.38%"}, {"smiles": "CC(=O)Nc1ccc(CC(=O)O)cc1", "activity, negative = inhibition": "17.2%"}, {"smiles": "COc1ccc(-c2cc(C(F)F)nn2-c2ccc(S(N)(=O)=O)cc2)cc1F", "activity, negative = inhibition": "4.31%"}, {"smiles": "Nc1ccc(S(=O)(=O)Nc2cnc3ccccc3n2)cc1", "activity, negative = inhibition": "14.3%"}, {"smiles": "CCCCCCCCCCCCCCCCO", "activity, negative = inhibition": "6.86%"}, {"smiles": "Cc1cccc(C)c1NC(=O)CN1CCCC1", "activity, negative = inhibition": "8.95%"}, {"smiles": "C[N+]1(CC2COC(c3ccccc3)(C3CCCCC3)O2)CCCCC1", "note": "(stereo unspecified)", "Potency": "5.01 µM (active)"}, {"smiles": "CCCCNc1ccc(C(=O)OCCOCCOCCOCCOCCOCCOCCOCCOCCOC)cc1", "activity, negative = inhibition": "-7.94% [at 12.8 µM]"}, {"smiles": "NC(=S)N/N=C/c1cccnc1", "activity, negative = inhibition": "13.3%"}, {"smiles": "O=C(O)P(=O)(O)O", "activity, negative = inhibition": "9.59%"}, {"smiles": "c1ccc(CC2=NCCN2)cc1", "activity, negative = inhibition": "8.1% [at 12.8 µM]"}, {"smiles": "COc1ccc2c(c1)c1c3n2CCN(C)C3=NCC1", "activity, negative = inhibition": "-2.51%"}, {"smiles": "O=C(O)C1(C(=O)O)CCC1.[NH2-].[NH2-].[Pt+2]", "activity, negative = inhibition": "8.29%"}, {"smiles": "COc1cc(C(=S)N2CCOCC2)ccc1O", "activity, negative = inhibition": "11.7%"}, {"smiles": "O=C(O)C(Cc1cc(I)c(O)c(I)c1)c1ccccc1", "note": "(stereo unspecified)", "activity, negative = inhibition": "0.875%"}, {"smiles": "COP(=O)(OC)OC(c1ccc(Cl)cc1)P(=O)(OC)OC", "note": "(stereo unspecified)", "activity, negative = inhibition": "4.35%"}, {"smiles": "CCCCNC(=O)NS(=O)(=O)c1ccc(N)cc1", "activity, negative = inhibition": "9.85%"}, {"smiles": "CC(=O)Nc1ccc(OCC(O)CNC(C)C)cc1", "note": "(stereo unspecified)", "activity, negative = inhibition": "2.23%"}, {"smiles": "CCCCCCCCOc1ccc(C(=O)c2ccccc2)c(O)c1", "activity, negative = inhibition": "10.2%"}, {"smiles": "CCOc1ccccc1OCCN[C@H](C)Cc1ccc(OC)c(S(N)(=O)=O)c1", "activity, negative = inhibition": "1.13%"}, {"smiles": "NS(=O)(=O)c1cc(C(=O)O)cc(N2CCCC2)c1Oc1ccccc1", "activity, negative = inhibition": "15.5% [at 12.8 µM]"}, {"smiles": "CCCCc1cc2ccccc2c(OCCN(C)C)n1", "activity, negative = inhibition": "0.323% [at 12.8 µM]"}, {"smiles": "CNCCc1ccccn1", "activity, negative = inhibition": "7.84% [at 12.8 µM]"}, {"smiles": "CC(=O)NC(=O)c1ccccc1O", "activity, negative = inhibition": "6.39%"}, {"smiles": "CCNC(=O)NCc1cccc(Cl)c1", "activity, negative = inhibition": "10.5%"}, {"smiles": "CCc1oc2ccccc2c1C(=O)c1cc(Br)c(O)c(Br)c1", "activity, negative = inhibition": "3.66%"}, {"smiles": "CC(C)Cn1cnc2c1c(=O)n(C)c(=O)n2C", "activity, negative = inhibition": "2.68%"}, {"smiles": "CCCCCCCCCCCCCC[N+](C)(C)Cc1ccccc1", "Potency": "11.2 µM (active)"}, {"smiles": "CCN(CC)CCNC(=O)c1cc(Br)c(N)cc1OC", "activity, negative = inhibition": "0.571%"}, {"smiles": "CCNC(=O)/C=C/c1cccc(Br)c1", "activity, negative = inhibition": "-0.477%"}, {"smiles": "NC(=O)c1ccccc1O", "activity, negative = inhibition": "9.64%"}, {"smiles": "Nc1ccc(S(=O)(=O)NCc2ccccc2)cc1", "activity, negative = inhibition": "3%"}, {"smiles": "Cc1cc(NS(=O)(=O)c2ccc(N)cc2)nc(C)n1", "activity, negative = inhibition": "2.32%"}, {"smiles": "C#C[C@]1(O)CC[C@H]2[C@@H]3CCC4=Cc5oncc5C[C@]4(C)[C@H]3CC[C@@]21C", "activity, negative = inhibition": "3.74%"}, {"smiles": "CC(=O)Oc1ccc(C)cc1", "activity, negative = inhibition": "10.7%"}, {"smiles": "NC(=O)n1c(O)c(C(=O)c2cccs2)c2cc(Cl)ccc21", "activity, negative = inhibition": "7.55%"}, {"smiles": "CCN1/C(=C/C=C/c2sc3ccccc3[n+]2CC)Sc2ccccc21", "Potency": "0.282 µM (active)"}]}]}
